Data taken from PubChem BioAssay (NCATS).
Results filed as inconclusive are left out. The source made the active and inactive calls. Calls follow the shape of the dose curve; as a rule, active = well fitted curve in the direction sought with a large enough effect; inconclusive = small, poorly fitted or top-dose-only effect, or another doubt; inactive = no such curve, though single readings can be large; an effect the other way counts as inactive or inconclusive.

What was measured:
MKL-2 = assay: qHTS assay to identify novel small-molecules to repurpose for Merkel cell carcinoma treatment (AID 1296009); conditions: MCC and control cell lines, CellTiter-Glo viability, 72 h; series mostly up to 46 µM; also: nearly all actives have a fitted effect of over 60% in size
Outline: (§1)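 Cells were treated for 72 hr at 37 degree celsius with compounds in 8- or 11-point dose response. Viability was read by CellTiter-Glo luminescence, normalized to no-cell (cytotoxicity) and DMSO controls.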

WaGa = assay: as above; conditions: MCC and control cell lines, CellTiter-Glo viability, 72 h; series mostly up to 46 µM
Outline: as §1

C33A = assay: Primary qHTS to identify gynecologic anti-cancer compounds using libraries of approved drugs and bioactive compounds (AID 1345084); conditions: Gynecologic cancer cell panel viability, ATPlite luminescence, 48 h; series mostly up to 57.5 µM; also: nearly all actives have a fitted effect of over 55% in size
Outline: (§2)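 In this quantitative HTS, cell killing is estimated from loss of ATP-dependent luciferase light. Cells see five compound concentrations over a 48 h exposure.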

CAOV3 = assay: as above; conditions: Gynecologic cancer cell panel viability, ATPlite luminescence, 48 h; series mostly up to 57.5 µM
Outline: as §2

CASKI = assay: as above; conditions: Gynecologic cancer cell panel viability, ATPlite luminescence, 48 h; series mostly up to 57.5 µM
Outline: as §2

Es-2 = assay: as above; conditions: Gynecologic cancer cell panel viability, ATPlite luminescence, 48 h; series mostly up to 57.5 µM
Outline: as §2

HeLa = assay: as above; conditions: Gynecologic cancer cell panel viability, ATPlite luminescence, 48 h; series mostly up to 57.5 µM
Outline: as §2

Hek293T = assay: as above; conditions: Gynecologic cancer cell panel viability, ATPlite luminescence, 48 h, control line for the selectivity index; series mostly up to 57.5 µM
Outline: as §2

JEG-3 = assay: as above; conditions: Gynecologic cancer cell panel viability, ATPlite luminescence, 48 h; series mostly up to 57.5 µM
Outline: as §2

OV90 = assay: as above; conditions: Gynecologic cancer cell panel viability, ATPlite luminescence, 48 h; series mostly up to 57.5 µM
Outline: as §2

PA-1 = assay: as above; conditions: Gynecologic cancer cell panel viability, ATPlite luminescence, 48 h; series mostly up to 57.5 µM
Outline: as §2

Tov-21-G = assay: as above; conditions: Gynecologic cancer cell panel viability, ATPlite luminescence, 48 h; series mostly up to 57.5 µM
Outline: as §2

Tov112D = assay: as above; conditions: Gynecologic cancer cell panel viability, ATPlite luminescence, 48 h; series mostly up to 57.5 µM
Outline: as §2

[1] = Drug repurposing screens with cells derived from glioblastoma tumor samples (AID 1345199); conditions: GBM patient neurospheres viability, ATP luminescence, 48 h; also: nearly all actives have a fitted effect of over 40% in size
Outline: (§3)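 Four patient lines of CD133+ GBM neurospheres were screened at several concentrations; hits were retested in those lines plus three slower-growing GBM lines, using 48-hour treatment and ATP-based viability.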

UISO = assay: qHTS assay to identify novel small-molecules to repurpose for Merkel cell carcinoma treatment (AID 1296009); conditions: MCC and control cell lines, CellTiter-Glo viability, 72 h; series mostly up to 46 µM; also: nearly all actives have a fitted effect of over 60% in size
Outline: as §1

SKOV3 = assay: Primary qHTS to identify gynecologic anti-cancer compounds using libraries of approved drugs and bioactive compounds (AID 1345084); conditions: Gynecologic cancer cell panel viability, ATPlite luminescence, 48 h; series mostly up to 57.5 µM; also: nearly all actives have a fitted effect of over 55% in size
Outline: as §2

astro = assay: Drug repurposing screens with cells derived from glioblastoma tumor samples (AID 1345199); conditions: viability, ATP luminescence, 48 h; series mostly up to 45.9 µM; also: nearly all actives have a fitted effect of over 40% in size
Outline: as §3

[2] = at 45.9 µM (top of the series), tumour line B
[3] = at 45.9 µM (top of the series), tumour line D
[4] = at 46.1 µM (top of the series), tumour line C
% is scaled to controls: 0 for no effect and ±100 for the full control effect; potency is read from the fitted curve at half-maximal effect.

CCCCNc1c(C(=O)OCC)c(C)nc2c1cnn2CC
active: Potency ([1]; tumour line A) 12.6 µM
inactive: Potency (MKL-2) | Potency (WaGa) | Potency (C33A) | Potency (CAOV3) | Potency (CASKI) | Potency (Es-2) | Potency (HeLa) | Potency (Hek293T) | Potency (JEG-3) | Potency (OV90) | Potency (PA-1) | Potency (Tov-21-G) | Potency (Tov112D) | activity, negative = cell killing [1, 2] -23.3%

C[N+](C)(C)CCOC(N)=O
inactive: Potency (MKL-2) | Potency (UISO) | Potency (WaGa) | Potency (C33A) | Potency (CASKI) | Potency (Es-2) | Potency (HeLa) | Potency (Hek293T) | Potency (JEG-3) | Potency (OV90) | Potency (PA-1) | Potency (SKOV3) | Potency (Tov-21-G) | Potency (Tov112D) | activity, negative = cell killing [1, 2] -5.35% | activity, negative = cell killing [1, 3] -11.4% | activity, negative = cell killing [1, 4] -0.881% | Potency (astro)

CC(C)(C)c1ccc(C(=O)CCCN2CCC(OC(c3ccccc3)c3ccccc3)CC2)cc1
active: Potency (MKL-2) 7.5 µM | Potency (WaGa) 15 µM | Potency (CAOV3) 28.2 µM | Potency ([1]; tumour line A) 2.51 µM | Potency ([1]; tumour line B) 25.1 µM | Potency ([1]; tumour line D) 5.01 µM
inactive: Potency (C33A) | Potency (CASKI) | Potency (Es-2) | Potency (JEG-3) | Potency (Tov-21-G) | Potency (Tov112D) | activity, negative = cell killing [1, 4] -18.9%

Cc1nc2c([nH]1)c(=O)n(C)c(=O)n2Cc1ccco1
inactive: Potency (MKL-2) | Potency (UISO) | Potency (WaGa) | Potency (C33A) | Potency (CAOV3) | Potency (CASKI) | Potency (Es-2) | Potency (Hek293T) | Potency (JEG-3) | Potency (OV90) | Potency (PA-1) | Potency (SKOV3) | Potency (Tov-21-G) | Potency (Tov112D) | activity, negative = cell killing [1, 2] -4.62% | activity, negative = cell killing [1, 3] -3.2% | activity, negative = cell killing [1, 4] -11.8% | Potency (astro)

CCN(CC)CCNC(=O)c1ccc(NC(C)=O)cc1
inactive: Potency (MKL-2) | Potency (UISO) | Potency (C33A) | Potency (CAOV3) | Potency (CASKI) | Potency (Es-2) | Potency (Hek293T) | Potency (JEG-3) | Potency (OV90) | Potency (PA-1) | Potency (SKOV3) | Potency (Tov-21-G) | Potency (Tov112D) | activity, negative = cell killing [1, 2] -5.4% | activity, negative = cell killing [1, 3] 7.82% | activity, negative = cell killing ([1]; at 46 µM (top of the series), tumour line A) 7.67% | activity, negative = cell killing [1, 4] -13.9%

OC(CCN1CCCCC1)(c1ccccc1)C1CCCCC1 (stereo not given)
inactive: Potency (MKL-2) | Potency (UISO) | Potency (WaGa) | Potency (C33A) | Potency (CAOV3) | Potency (CASKI) | Potency (Es-2) | Potency (Hek293T) | Potency (JEG-3) | Potency (PA-1) | Potency (SKOV3) | Potency (Tov-21-G) | Potency (Tov112D) | activity, negative = cell killing [1, 2] -11.3% | activity, negative = cell killing [1, 4] -28%

CCOC(=O)C1=C(C)NC(C)=C(C(=O)OC)C1c1cccc(Cl)c1Cl (stereo not given)
active: Potency ([1]; tumour line A) 12.6 µM
inactive: Potency (MKL-2) | Potency (UISO) | Potency (C33A) | Potency (CAOV3) | Potency (CASKI) | Potency (Es-2) | Potency (Hek293T) | Potency (JEG-3) | Potency (OV90) | Potency (PA-1) | Potency (SKOV3) | Potency (Tov-21-G) | Potency (Tov112D) | activity, negative = cell killing [1, 2] -16.5% | Potency (astro)

Cc1nc2ccccn2c(=O)c1CCN1CCC(C(=O)c2ccc(F)cc2)CC1
inactive: Potency (MKL-2) | Potency (UISO) | Potency (C33A) | Potency (CAOV3) | Potency (CASKI) | Potency (Es-2) | Potency (HeLa) | Potency (Hek293T) | Potency (JEG-3) | Potency (OV90) | Potency (PA-1) | Potency (Tov-21-G) | Potency (Tov112D) | activity, negative = cell killing [1, 2] -22.2% | Potency (astro)
active: Potency ([1]; tumour line A) 6.31 µM

N[C@@H](COP(=O)(O)O)C(=O)O
inactive: Potency (MKL-2) | Potency (UISO) | Potency (WaGa) | Potency (C33A) | Potency (CAOV3) | Potency (CASKI) | Potency (Es-2) | Potency (Hek293T) | Potency (JEG-3) | Potency (OV90) | Potency (PA-1) | Potency (SKOV3) | Potency (Tov-21-G) | Potency (Tov112D) | activity, negative = cell killing [1, 2] -4.31% | activity, negative = cell killing [1, 3] -5.04% | activity, negative = cell killing [1, 4] -9.92% | Potency (astro)

CCOC(=O)C1=C(C)NC(C)=C(C(=O)OC)C1c1cccc([N+](=O)[O-])c1 (stereo not given)
inactive: Potency (MKL-2) | Potency (UISO) | Potency (WaGa) | Potency (C33A) | Potency (CASKI) | Potency (Es-2) | Potency (HeLa) | Potency (Hek293T) | Potency (JEG-3) | Potency (OV90) | Potency (PA-1) | Potency (SKOV3) | Potency (Tov-21-G) | Potency (Tov112D) | activity, negative = cell killing [1, 2] 3.31% | activity, negative = cell killing [1, 3] -28.4% | activity, negative = cell killing [1, 4] -23.9% | Potency (astro)
active: Potency ([1]; tumour line A) 11.2 µM
